The values below come from PubChem BioAssay (EPA / NIEHS).

Several values for one entry are separate records, joined by “and”; a condition that tells them apart may be missing. Equal entries are not always repeated. Inconclusive results are not listed. Some compounds were tested as several samples or in several runs, with calls that do not always agree. Activity calls are given as the source filed them. The calls were made as follows, unless noted: active = hit-call score of the fitted dose curve at least 0.9, where 1 is the maximum; inactive = score below 0.9.

One may read the AC50 as the concentration at which the activity in the assay is half-maximal.

Test [1] has as its target Paired box protein Pax-6 (Homo sapiens) (UniProt P26367). Description: ATG_Pax6_CIS: Attagene CIS-FACTORIAL HepG2 Assay for human Paired Box 6 (PAX6) (AID 2282956). The conditions noted are these: HepG2 CIS-FACTORIAL PAX6 reporter transcription, RNA readout; actives raise or lower the signal. The procedure, abridged: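 Readout: reporter transcript fluorescence after RT-PCR and capillary electrophoresis. Cells: HepG2, transiently transfected with cis-regulated MRTUs. Exposure 24 h. Gain or loss of signal fitted bidirectionally relative to DMSO.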

Test [2] is described as follows: ATG_PXRE_CIS: Attagene CIS-FACTORIAL HepG2 Assay for human Pregnane X Receptor Element (PXRE) (AID 2282957). Particulars: HepG2 Attagene CIS-FACTORIAL PXRE reporter, mRNA; actives raise or lower the signal. The procedure, abridged: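 After a 24 h chemical incubation, total RNA from transfected HepG2 cells was reverse-transcribed and reporter cDNA amplified, FAM-labeled, HpaI-digested and sized by capillary electrophoresis. DMSO served as baseline for bidirectional curve fitting.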

A short description of test [3]: ATG_PPRE_CIS: Attagene CIS-FACTORIAL HepG2 Assay for human Peroxisome Proliferator-activated Response Element (PPRE) (AID 2282958). The conditions noted are these: HepG2 PPRE cis-element reporter, Attagene transcription factor profiling; actives raise or lower the signal. The procedure, abridged:
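Read-out: fluorescent reporter mRNA fragments resolved by capillary electrophoresis after RT-PCR. HepG2 cells carried transiently transfected PPRE-driven cis reporter constructs and were dosed for 24 h; gain or loss of signal fitted relative to DMSO.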

A short description of test [4]: ATG_RORE_CIS: Attagene CIS-FACTORIAL HepG2 Assay for human RAR-related Orphan Receptor Element (RORE) (AID 2282959). Particulars: HepG2 Attagene cis-factorial RORE reporter, mRNA; actives raise or lower the signal. The method in brief: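 Readout: fluorescent reporter mRNA by RT-PCR plus capillary electrophoresis, 24 h after dosing transfected HepG2 cells. Endogenous transcription factor activity on a cis promoter element is measured. Gain or loss of signal fitted against DMSO.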

Test [5] in a line: ATG_Sox_CIS: Attagene CIS-FACTORIAL HepG2 Assay for human SRY-box transcription factor (SOX) (AID 2282960). The conditions noted are these: HepG2 Attagene cis-factorial SOX reporter, mRNA; actives raise or lower the signal. The method in brief:
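Read-out: fluorescent RT-PCR products of SOX1-linked reporter transcripts resolved by capillary electrophoresis, fitted bidirectionally against DMSO. Transiently transfected HepG2 cells, 24 h after chemical exposure, endogenous transcription factor activity.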

Test [6] concerns the target Transcription factor Sp1 (Homo sapiens) (UniProt P08047). Description: ATG_Sp1_CIS: Attagene CIS-FACTORIAL HepG2 Assay for human Specificity Protein 1 (Sp1) (AID 2282961). The conditions noted are these: HepG2 Sp1 cis-reporter transcription, actives raise or lower the signal. The method in brief: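 Read-out: fluorescence of 6-FAM-labeled, HpaI-digested RT-PCR products separated by capillary electrophoresis. HepG2 cells carried transfected cis-element reporter units and were exposed to chemicals for 24 h; gain or loss of signal fitted relative to DMSO.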

A short description of test [7]: ATG_SREBP_CIS: Attagene CIS-FACTORIAL HepG2 Assay for human Sterol Regulatory Element Binding (SREBP) (AID 2282962). Particulars: HepG2 Attagene cis-factorial SREBP reporter, mRNA; actives raise or lower the signal. The method in brief:
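Readout: fluorescent reporter-transcript peaks resolved by capillary electrophoresis after RT-PCR. Cells were human HepG2 carrying transfected cis-promoter reporter constructs, dosed for 24 h. Gain or loss of signal was fitted against DMSO controls.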

The target of test [8] is Signal transducer and activator of transcription 3 (Homo sapiens) (UniProt P40763). The experiment in a line: ATG_STAT3_CIS: Attagene CIS-FACTORIAL HepG2 Assay for human Signal Transducer and Activator of Transcription 3 (STAT3) (AID 2282963). The conditions noted are these: HepG2, Attagene cis-factorial STAT3 reporter transcription; actives raise or lower the signal. The procedure, abridged: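 Cis-factorial format: endogenous transcription factors in HepG2 drive transfected reporter units. After 24 h treatment, reporter RNA was reverse-transcribed, amplified, FAM-labelled and HpaI-digested before CE analysis; activity scored in both directions against DMSO.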
Signal transducer and activator of transcription 3 (Homo sapiens), sequence (P40763 whole entry, looked up): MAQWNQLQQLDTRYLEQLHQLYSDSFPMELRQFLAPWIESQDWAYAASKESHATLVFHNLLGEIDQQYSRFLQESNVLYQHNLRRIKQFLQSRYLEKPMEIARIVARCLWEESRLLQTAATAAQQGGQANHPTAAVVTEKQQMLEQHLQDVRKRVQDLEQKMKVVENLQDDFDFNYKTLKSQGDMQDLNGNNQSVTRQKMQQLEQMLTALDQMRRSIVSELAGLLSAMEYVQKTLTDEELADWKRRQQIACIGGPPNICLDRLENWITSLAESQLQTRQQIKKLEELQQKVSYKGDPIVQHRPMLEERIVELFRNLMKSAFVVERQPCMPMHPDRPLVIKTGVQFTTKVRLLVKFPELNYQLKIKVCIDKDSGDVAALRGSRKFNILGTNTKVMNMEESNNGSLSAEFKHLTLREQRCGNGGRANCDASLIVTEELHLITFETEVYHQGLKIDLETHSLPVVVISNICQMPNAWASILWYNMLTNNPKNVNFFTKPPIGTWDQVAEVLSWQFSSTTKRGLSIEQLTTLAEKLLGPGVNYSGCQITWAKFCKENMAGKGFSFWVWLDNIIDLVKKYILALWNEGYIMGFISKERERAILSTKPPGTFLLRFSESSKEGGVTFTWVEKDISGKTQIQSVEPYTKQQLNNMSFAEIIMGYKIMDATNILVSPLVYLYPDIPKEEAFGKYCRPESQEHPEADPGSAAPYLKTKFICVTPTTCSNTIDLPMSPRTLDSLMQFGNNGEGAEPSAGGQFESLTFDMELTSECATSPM

The nature of test [9]: ATG_TA_CIS: Attagene CIS-FACTORIAL HepG2 Assay for human TA Basal Promoter (AID 2282964). The conditions noted are these: HepG2 Attagene CIS-factorial TA basal promoter reporter; actives raise or lower the signal. The method in brief:
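Steps: transfect HepG2 with MRTUs; dose 24 h; isolate RNA, DNase-treat, reverse-transcribe; PCR and FAM-label reporter cDNA; digest with HpaI 2h at 37 C; run capillary electrophoresis. Activity fitted both directions against DMSO.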

Test [10] in a line: ATG_TCF_b_cat_CIS: Attagene CIS-FACTORIAL HepG2 Assay for human T-Cell-Factor with beta-catenin (TCF/b-cat) (AID 2282965). Particulars: HepG2 TCF/beta-catenin cis-reporter transcription, actives raise or lower the signal. The method in brief:
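Measured: reporter mRNA in HepG2 transiently transfected with cis-promoter reporter units, 24 h after chemical addition. Fitting was bidirectional, DMSO as negative control.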

A short description of test [11]: ATG_TAL_CIS: Attagene CIS-FACTORIAL HepG2 Assay for human TAL Basal Promoter (AID 2282966).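 Also: background control endpoint measuring basal TAL promoter reporter mRNA not a specific factor.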 Particulars: HepG2 Attagene cis-factorial TAL promoter reporter; actives raise or lower the signal. The method in brief:
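Basal-promoter background-control endpoint from a multiplexed HepG2 reporter panel. Cells were exposed 24 h, then reporter mRNA was read by RT-PCR/CE fluorescence and fitted in both directions relative to DMSO.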

Test [12] in a line: ATG_TGFb_CIS: Attagene CIS-FACTORIAL HepG2 Assay for human Transforming Growth Factor (TGF) (AID 2282967). Particulars: HepG2 Attagene CIS TGFb reporter, mRNA transcription; actives raise or lower the signal. The procedure, abridged: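 Cells were dosed for 24 hours, after which total RNA was reverse-transcribed and reporter sequences amplified, labeled and sized by capillary electrophoresis. Activity was fitted in both directions against DMSO.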

Test [13] in a line: ATG_VDRE_CIS: Attagene CIS-FACTORIAL HepG2 Assay for human Vitamin D Receptor Element (VDRE) (AID 2282968). The conditions noted are these: HepG2 VDRE cis-reporter transcription, actives raise or lower the signal. The method in brief: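 Measures endogenous factor activity through cis-element-driven reporter transcripts in transiently transfected HepG2. Cells are treated 24 h; reporter mRNA is quantified by RT-PCR and capillary electrophoresis; fitting is bidirectional.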

In test [14] the target is Nuclear receptor subfamily 1 group I member 3 (Homo sapiens) (UniProt Q14994). The experiment in a line: ATG_CAR_TRANS: Attagene TRANS-FACTORIAL HepG2 Assay for human Constitutive Androstane Receptor (CAR) (AID 2282969; active = hit-call score of the fitted dose curve at least 0.9, where 1 is the maximum;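 also: activators raise reporter mRNA above DMSO so AC50 marks induction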). Particulars: HepG2 Attagene TRANS-FACTORIAL CAR reporter. The procedure, abridged:
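Signal is reporter mRNA induction relative to DMSO, measured 24 h after dosing by RT-PCR with fluorescent primer extension and capillary electrophoresis. Human HepG2 liver cells carried transiently transfected chimeric NR-Gal4/GAL4-UAS reporter constructs.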

Test [15] deals with Estrogen receptor (Homo sapiens) (UniProt P03372). Description: ATG_ERa_TRANS: Attagene TRANS-FACTORIAL HepG2 Assay for human Estrogen Receptor alpha (ERa) (AID 2282970; active = hit-call score of the fitted dose curve at least 0.9, where 1 is the maximum). The conditions noted are these: HepG2 Attagene TRANS ERa GAL4 reporter, mRNA. The procedure, abridged: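 Gal4-fusion ERa transactivation, measured as reporter transcript level in transiently transfected HepG2 cells. Exposure 24 h; RT-PCR plus capillary electrophoresis with fluorescence detection.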
Estrogen receptor (Homo sapiens), sequence (P03372 whole entry, looked up, the tested form may be a part): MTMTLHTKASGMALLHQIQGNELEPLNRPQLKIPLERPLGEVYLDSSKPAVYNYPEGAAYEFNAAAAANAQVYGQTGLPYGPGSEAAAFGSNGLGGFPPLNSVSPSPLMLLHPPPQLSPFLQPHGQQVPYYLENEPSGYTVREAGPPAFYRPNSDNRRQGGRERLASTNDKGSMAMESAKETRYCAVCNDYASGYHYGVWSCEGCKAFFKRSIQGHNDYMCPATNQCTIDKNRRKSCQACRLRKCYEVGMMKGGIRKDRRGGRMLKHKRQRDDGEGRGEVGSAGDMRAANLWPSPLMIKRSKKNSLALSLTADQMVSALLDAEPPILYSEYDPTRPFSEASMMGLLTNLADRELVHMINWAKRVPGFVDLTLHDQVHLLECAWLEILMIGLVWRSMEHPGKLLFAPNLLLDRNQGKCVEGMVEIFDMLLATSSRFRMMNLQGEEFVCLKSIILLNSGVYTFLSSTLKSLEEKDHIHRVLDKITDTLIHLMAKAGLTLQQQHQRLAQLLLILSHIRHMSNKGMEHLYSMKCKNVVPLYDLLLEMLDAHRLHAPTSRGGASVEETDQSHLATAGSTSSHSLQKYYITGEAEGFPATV

For test [16], the target named is X-box-binding protein 1 (Homo sapiens) (UniProt P17861). The experiment in a line: ATG_Xbp1_CIS: Attagene CIS-FACTORIAL HepG2 Assay for human X-box Binding Protein 1 (XBP1) (AID 2282972). The conditions noted are these: HepG2 XBP1 cis-element reporter, Attagene multiplex; actives raise or lower the signal. The procedure, abridged: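 Read-out: fluorescent reporter mRNA fragments resolved by capillary electrophoresis after RT-PCR. Human HepG2 liver cells carried transfected cis-promoter reporter units and were exposed to chemicals for 24 hours. Gain or loss of signal fitted relative to DMSO baseline.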
X-box-binding protein 1 (Homo sapiens), sequence (P17861 whole entry, looked up, the tested form may be a part): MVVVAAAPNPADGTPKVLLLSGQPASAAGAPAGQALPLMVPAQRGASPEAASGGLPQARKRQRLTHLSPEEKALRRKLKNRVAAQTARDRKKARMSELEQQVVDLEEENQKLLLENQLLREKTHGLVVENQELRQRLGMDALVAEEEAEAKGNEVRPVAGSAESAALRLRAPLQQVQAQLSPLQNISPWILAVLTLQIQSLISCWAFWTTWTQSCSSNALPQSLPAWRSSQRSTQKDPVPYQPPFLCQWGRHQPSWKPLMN

The nature of test [17]: ATG_M_19_TRANS: Attagene TRANS-FACTORIAL HepG2 Assay for M19 Transcription Factor (Internal Marker) (AID 2282974; active = hit-call score of the fitted dose curve at least 0.9, where 1 is the maximum). The conditions noted are these: HepG2 Attagene TRANS-FACTORIAL M19 internal marker reporter. The method in brief:
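24 h chemical exposure of transiently transfected HepG2 (MRTU library). RNA → oligo(dT) RT → PCR → 6-FAM labelling → HpaI cut → CE fluorescence. Positive-direction fit vs DMSO baseline; background internal-marker readout.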

A short description of test [18]: ATG_GAL4_TRANS: Attagene TRANS-FACTORIAL HepG2 Assay for GAL4 (Internal Marker) (AID 2282976; active = hit-call score of the fitted dose curve at least 0.9, where 1 is the maximum). The conditions noted are these: HepG2 Attagene TRANS GAL4 internal marker reporter. The method in brief:
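Background-control readout: GAL4-UAS reporter transcript in transiently transfected HepG2 cells after 24 h compound exposure. Measured by RT-PCR, 6-FAM primer extension, HpaI digest and capillary electrophoresis; gain-of-signal fit versus DMSO.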

Test [19] concerns the target Estrogen-related receptor gamma (Homo sapiens) (UniProt P62508). Description: ATG_ERRg_TRANS: Attagene TRANS-FACTORIAL HepG2 Assay for human Estrogen-Related Receptor gamma (ERRg) (AID 2282977; active = hit-call score of the fitted dose curve at least 0.9, where 1 is the maximum;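 also: hits increase reporter signal over DMSO so potencies reflect activators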). The conditions noted are these: HepG2 Attagene TRANS reporter, ERRg transactivation. The method in brief: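 Readout: fluorescent reporter-mRNA fragments resolved by capillary electrophoresis after RT-PCR and HpaI cut. Cells: transiently transfected HepG2 carrying GAL4-UAS reporters driven by exogenous NR-Gal4 chimeras, dosed 24 h. Activity fitted upward relative to DMSO baseline.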

Test [20] has as its target Steroid hormone receptor ERR1 (Homo sapiens) (UniProt P11474). The experiment in a line: ATG_ERRa_TRANS: Attagene TRANS-FACTORIAL HepG2 Assay for human Estrogen-Related Receptor alpha (ERRa) (AID 2282971; active = hit-call score of the fitted dose curve at least 0.9, where 1 is the maximum). Particulars: HepG2 Attagene TRANS reporter, ERRa transactivation. The procedure, abridged:
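HepG2 cells transiently transfected with GAL4-UAS reporter units and chimeric NR-Gal4 constructs; after 24 hour compound incubation, reporter mRNA quantified by RT-PCR, fluorescent labelling and capillary electrophoresis, gain of signal versus DMSO.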

Nuclear receptor subfamily 1 group I member 3 (Homo sapiens), sequence (Q14994 whole entry, looked up, the tested form may be a part): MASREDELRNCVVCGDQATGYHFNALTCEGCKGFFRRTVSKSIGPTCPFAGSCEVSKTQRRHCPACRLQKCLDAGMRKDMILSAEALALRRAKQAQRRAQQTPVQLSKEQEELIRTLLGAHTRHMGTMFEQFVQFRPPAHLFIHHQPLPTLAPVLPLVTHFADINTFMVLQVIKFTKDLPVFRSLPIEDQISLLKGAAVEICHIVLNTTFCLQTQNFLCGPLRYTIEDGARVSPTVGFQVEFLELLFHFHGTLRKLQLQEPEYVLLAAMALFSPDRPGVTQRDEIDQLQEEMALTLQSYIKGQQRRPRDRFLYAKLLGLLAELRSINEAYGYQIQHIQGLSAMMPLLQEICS
Transcription factor Sp1 (Homo sapiens), sequence (P08047 whole entry, looked up): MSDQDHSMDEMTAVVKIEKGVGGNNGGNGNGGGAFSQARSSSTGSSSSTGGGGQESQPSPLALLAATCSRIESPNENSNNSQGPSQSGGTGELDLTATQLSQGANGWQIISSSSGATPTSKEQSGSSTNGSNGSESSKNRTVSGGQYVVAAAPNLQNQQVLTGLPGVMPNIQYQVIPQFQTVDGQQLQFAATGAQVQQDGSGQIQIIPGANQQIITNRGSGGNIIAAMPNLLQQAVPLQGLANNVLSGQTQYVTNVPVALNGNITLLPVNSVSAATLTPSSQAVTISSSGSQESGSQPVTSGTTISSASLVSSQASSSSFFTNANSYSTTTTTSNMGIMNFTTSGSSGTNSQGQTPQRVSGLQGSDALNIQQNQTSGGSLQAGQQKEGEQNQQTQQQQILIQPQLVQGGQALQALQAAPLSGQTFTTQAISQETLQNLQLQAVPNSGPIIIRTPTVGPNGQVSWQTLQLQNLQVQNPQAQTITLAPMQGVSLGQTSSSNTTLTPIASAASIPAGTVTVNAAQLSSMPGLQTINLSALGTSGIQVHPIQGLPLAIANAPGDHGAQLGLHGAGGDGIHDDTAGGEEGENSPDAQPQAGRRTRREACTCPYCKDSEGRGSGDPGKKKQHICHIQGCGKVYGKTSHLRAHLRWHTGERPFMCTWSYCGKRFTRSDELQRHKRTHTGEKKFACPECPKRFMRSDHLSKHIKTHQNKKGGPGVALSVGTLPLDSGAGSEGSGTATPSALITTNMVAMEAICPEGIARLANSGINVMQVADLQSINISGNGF
Paired box protein Pax-6 (Homo sapiens), sequence (P26367 whole entry, looked up): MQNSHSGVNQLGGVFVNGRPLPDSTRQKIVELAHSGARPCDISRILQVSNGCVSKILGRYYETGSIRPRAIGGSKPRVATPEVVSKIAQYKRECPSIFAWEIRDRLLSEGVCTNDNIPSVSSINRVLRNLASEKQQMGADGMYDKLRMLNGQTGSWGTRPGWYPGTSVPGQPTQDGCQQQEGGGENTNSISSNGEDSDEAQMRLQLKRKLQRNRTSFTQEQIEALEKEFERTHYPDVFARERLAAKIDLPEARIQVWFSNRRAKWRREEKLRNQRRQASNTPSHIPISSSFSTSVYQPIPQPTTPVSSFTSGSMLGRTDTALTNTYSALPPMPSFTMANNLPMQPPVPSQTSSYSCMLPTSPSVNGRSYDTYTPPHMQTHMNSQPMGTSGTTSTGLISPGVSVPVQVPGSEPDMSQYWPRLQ
Estrogen-related receptor gamma (Homo sapiens), sequence (P62508 whole entry, looked up, the tested form may be a part): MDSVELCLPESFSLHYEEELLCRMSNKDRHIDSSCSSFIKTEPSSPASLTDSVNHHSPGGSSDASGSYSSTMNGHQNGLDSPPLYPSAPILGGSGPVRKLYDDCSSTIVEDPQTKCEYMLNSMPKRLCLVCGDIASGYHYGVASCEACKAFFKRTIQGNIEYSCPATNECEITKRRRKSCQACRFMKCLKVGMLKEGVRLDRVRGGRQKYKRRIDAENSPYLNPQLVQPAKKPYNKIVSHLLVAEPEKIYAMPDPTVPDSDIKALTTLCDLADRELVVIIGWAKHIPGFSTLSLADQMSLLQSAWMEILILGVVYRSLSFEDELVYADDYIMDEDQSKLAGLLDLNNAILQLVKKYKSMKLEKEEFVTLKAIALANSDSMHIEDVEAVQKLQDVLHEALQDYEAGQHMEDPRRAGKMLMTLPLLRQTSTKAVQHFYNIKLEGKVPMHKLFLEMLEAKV
Steroid hormone receptor ERR1 (Homo sapiens), sequence (P11474 whole entry, looked up, the tested form may be a part): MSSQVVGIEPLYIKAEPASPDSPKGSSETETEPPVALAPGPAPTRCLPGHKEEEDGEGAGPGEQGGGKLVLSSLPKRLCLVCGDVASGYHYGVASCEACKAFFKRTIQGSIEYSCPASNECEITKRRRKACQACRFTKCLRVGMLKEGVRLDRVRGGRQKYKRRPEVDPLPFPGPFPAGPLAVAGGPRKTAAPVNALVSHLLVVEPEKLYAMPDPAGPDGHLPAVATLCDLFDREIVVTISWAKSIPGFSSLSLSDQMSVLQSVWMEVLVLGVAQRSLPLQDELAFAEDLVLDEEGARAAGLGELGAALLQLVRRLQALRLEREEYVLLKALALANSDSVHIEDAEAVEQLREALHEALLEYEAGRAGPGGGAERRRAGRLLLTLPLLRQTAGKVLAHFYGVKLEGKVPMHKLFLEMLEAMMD

With `CCCCCc1ccc(N)cc1`, the compound was classed as inactive in test [1], in test [2], in test [3], in test [4], in test [5] and in [6]. Moreover, the compound was classed as inactive in test [7], in test [8], in [9], in test [10], in [11] and in test [12]. Also, the compound was called inactive in test [13], in test [14], in test [16], in [17] and in test [18]. For the same compound, the AC50 was 72.9 µM (active) and 27.4 µM (active) and 21.2 µM (active) in [2]; 8.92 µM (active) and 6.2 µM (active) and 19.5 µM (active) in test [10]; 12.2 µM (active) [middle of 4 runs] in [15].
As to `O=C1CCC(C2CCCCC2)CC1`, the AC50 in test [1] was 156 µM (active); in test [2], 10.4 µM (active) [middle of 4 runs]; in test [6] it was 171 µM (active); in test [13], 86.8 µM (active). Moreover, the compound was called inactive in test [1], in test [3], in [4], in [5], in [6] and in test [7]. In addition, the compound was classed as inactive in [8], in [9], in test [10], in test [11], in test [12] and in test [13]. The result in [14], in test [16], in test [17], in test [18] and in test [19] was inactive.
Consider `Cc1cccc2ccccc12`, for which the outcome in test [1], in test [2], in test [3], in [4], in test [5] and in test [6] was inactive. Further, the compound was called inactive in [7], in [8], in test [9], in test [10], in test [11] and in test [12]. For the same compound, the result in test [13], in test [14], in [15], in test [20], in test [16] and in test [17] was inactive. Moreover, the call in test [18] was inactive.
